Source: PubChem BioAssay (NCI)
About 83,000 compounds went through this panel and 20% of them were active in at least one assay; those are over-represented in the sample as a whole.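 Each cell line was grown in a 96-well plate and treated with one concentration of compound for 48 hours. Values below 10 were considered active.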 Activity calls are given as the source filed them.

What follows are compounds tested on CCRF-CEM leukemia (assay: NCI-60 one-dose screen, 48 h (100 = growth as untreated, 0 = no growth, -100 = all killed)). Conditions: 10 µM unless noted.

| Compound | growth |
| --- | --- |
| C=C(C)[C@@H]1CC[C@]2(C(N)=O)CC[C@]3(C)[C@H](CC[C@@H]4[C@@]5(C)CC[C@H](O)C(C)(C)[C@@H]5CC[C@]43C)[C@@H]12 | 3.11% [100 µM] (active) |
| CCN1CCN(CC(=O)Nc2nc3ccc(NCc4ccc(Cl)cc4)cc3s2)CC1 | 50% (inactive) |
| COc1cc(C)cc2oc3oc(=O)c(C(=O)c4cc5cc(Br)ccc5o4)cc3c(=O)c12 | 120% (inactive) |
| O=S(=O)(NCCCNc1nccc(-c2c(-c3cccc(F)c3)nc3occn23)n1)c1cccc2ccccc12 | 25.9% (inactive) |
| CC1(C)[C@@H](NOCCCN)CC[C@]2(C)[C@H]3C(=O)C=C4[C@@H]5C[C@](C)(C(=O)O)CC[C@]5(C)CC[C@@]4(C)[C@]3(C)CC[C@@H]12 | 11.6% [100 µM] (inactive) |
| O=c1[nH]c(CN2CCN(c3cccc(Cl)c3)CC2)nc2cc(Cl)ccc12 | 105% (inactive) |
| COc1cc2c(O)n(CCCN3CCOCC3)c3c4cnc5cccc(c(=O)c3c2cc1OC)c54 | 15.1% (inactive) |
| CCOC(=O)c1sc2nc(-c3cc(OC)c(OC)c(OC)c3)nc(N3CCOCC3)c2c1C | 17.1% (inactive) |
| Cc1cc(C)c(S(=O)(=O)/N=c2/n(-c3ccccc3)nc3n2CCN3C2=NCCN2)c(C)c1 | 83.7% (inactive) |
| Cc1ccc(S(=O)(=O)N/N=C2\CC3CCC2(C)C3(C)C)cc1 (configuration not stated) | 112% (inactive) |
| N#C/C(C(=O)c1ccccc1)=C1/C(=O)Nc2ccccc21 | 103% (inactive) |
| CCc1ccc(C2=C/C(=C/c3ccccc3)C(=O)N2CCc2ccc(S(N)(=O)=O)cc2)cc1 | 106% (inactive) |
| CC(C)C1=NOC(=O)C1=Cc1cn(-c2ccco2)nc1-c1ccccc1 | 32.9% (inactive) |
| COc1cc(Cl)cc(-c2nn(C(=O)NS(=O)(=O)c3ccccc3)cc2-c2ccncc2)c1 | 94.6% (inactive) |
| C=C(C)[C@@H]1CC[C@]2(COCCC#N)CC[C@]3(C)[C@H](CC[C@@H]4[C@@](C)(CCCNCCC#N)[C@H](C(=C)C)CC[C@]43C)[C@@H]12 | 1.32% [100 µM] (active) |
| COc1ccc(N(c2nc(-c3ccc([N+](=O)[O-])cc3)cs2)C(C)C)cc1 | 62.5% (inactive) |
| NS(=O)(=O)c1ccc(CCN2C(=O)/C(=C\c3ccccc3)C=C2c2ccc(Cl)cc2)cc1 | 101% (inactive) |
| O=C1C(Cl)=C(Nc2ccc3cn[nH]c3c2)C(=O)c2ccccc21 | -43.8% (active) |
| CC(C)c1ccc(C(=O)Nc2sc3c(c2C#N)CCC(=O)C3)cc1 | 1.37% (active) |

| Compound | growth |
| --- | --- |
| Cc1ccc2c(c1)/C(=N\N=C/c1cn(C(C)C)c3ccccc13)C(=O)N2 | 6.69% (active) |
| O=C(C[n+]1ccn(CC(OCc2ccc(Cl)cc2Cl)c2ccc(Cl)cc2Cl)c1)c1ccc(F)cc1 (configuration not stated) | -12.1% (active) |
| CCOc1cccc2c(NC(C)CCCN(CC)CC)c(C)cnc12 (configuration not stated) | 108% (inactive) |
| O=C(Nc1cccc2ccccc12)c1cc2ccccc2cc1O | 17.1% (inactive) |
| Cc1cc(C)nc(SCC(=O)Nc2cccc(N=Cc3ccccc3O)c2)n1 | 88.6% (inactive) |
| CSc1nc2c(c(=O)n1C)C1(C(=O)N(Cc3ccccc3)c3ccccc31)c1c(nc(SC)n(C)c1=O)N2 | 98.8% (inactive) |
| O=C1COCCN1c1ccc(NCc2cn(Cc3ccc(F)cc3)c3ccccc23)cc1 | 92.9% (inactive) |
| CCN(CCO)CCC(=O)c1ccc([N+](=O)[O-])cc1 | 124% (inactive) |
| O=C(Nc1cccc(C2=NCCN2)c1)c1cccc(C(=O)Nc2cccc(C3=NCCN3)c2)c1 | 104% (inactive) |
| CC(C)[C@H]1CCC2=C3CC[C@]45OC(=O)[C@@]6(CCC(C)(C)C[C@H]64)CC[C@@]5(C)[C@]3(C)CC[C@@]21C | 49.7% [100 µM] (inactive) |
| COc1ccc(/C=C2\N=C(Nc3ccccc3)N(NC(=O)c3ccccn3)C2=O)cc1 | 99.2% (inactive) |
| Nc1nnc(CSc2nnc3n(Cc4ccccc4)c(=O)c4c5c(sc4n23)CCCC5)s1 | 69.1% (inactive) |
| O=C(NCCCNC(=O)OCc1ccc2c(Br)cc(Br)c(O)c2n1)OCc1ccc2c(Br)cc(Br)c(O)c2n1 | 4.23% (active) |
| CCn1cc(-c2[nH]c(=S)ncc2-c2ccc(Cl)cc2)c(-c2ccc(Br)cc2)n1 | 97.8% (inactive) |
| Cc1cccc(C[C@H](NC(=O)Nc2ccc(Cl)cc2F)C(=O)N[C@@H]2C(=O)N3C[C@H](O)C[C@H]3C(=O)N3CCCC[C@H]3C(=O)N[C@@H](C)C(=O)N3C[C@H](C)C[C@H]3C(=O)O[C@H]2C)c1 | 31% (inactive) |
| O=C(NCCCNC(=O)OCc1ccc2cccc(O)c2n1)OCc1ccc2cccc(O)c2n1 | 6.81% (active) |
| CCN(CC)CCCC(C)Nc1ccnc2cc(Cl)c(SCc3ccccc3)cc12 (configuration not stated) | -25.9% (active) |
| Cc1ccc(C2=C/C(=C/c3ccc(Br)cc3)C(=O)N2CCc2ccc(S(N)(=O)=O)cc2)cc1 | 104% (inactive) |
